The list is not random: actives were taken first. Their share in the collection is about 3%.
LmPK inh = LmPK (Leishmania mexicana) enzyme inhibition; purified LmPK, Kinase-Glo ATP luminescence, 1 h; Potency, µM (highest dose often 57.5 µM), without a hit: at the top dose activity change, negative = inhibition, usual class: inhibitors; 290,000 tested, 0.37% active; AID 1721
Target sequence (Q27686 whole entry, looked up): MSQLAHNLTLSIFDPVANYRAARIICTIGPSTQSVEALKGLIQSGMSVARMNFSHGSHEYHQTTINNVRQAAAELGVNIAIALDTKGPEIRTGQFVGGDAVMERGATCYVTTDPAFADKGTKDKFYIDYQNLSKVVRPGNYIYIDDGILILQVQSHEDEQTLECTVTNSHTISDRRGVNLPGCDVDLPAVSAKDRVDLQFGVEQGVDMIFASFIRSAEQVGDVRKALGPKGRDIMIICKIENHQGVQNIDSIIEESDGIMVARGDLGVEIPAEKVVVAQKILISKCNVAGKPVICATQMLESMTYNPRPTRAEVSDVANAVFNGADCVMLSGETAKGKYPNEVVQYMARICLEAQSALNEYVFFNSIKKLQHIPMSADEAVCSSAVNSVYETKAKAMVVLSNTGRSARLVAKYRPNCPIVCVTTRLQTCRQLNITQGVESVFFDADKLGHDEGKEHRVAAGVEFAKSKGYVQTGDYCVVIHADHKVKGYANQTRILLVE
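Screened at intermediate enzyme activity to detect both inhibitors and activators: LmPK at 0.1 nM, with a 0.5 nM enzyme column as activation reference. PEP 0.5 mM, ADP 0.1 mM; ATP detected by luminescence after 1 h.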
RE007 growth inh = less growth of the S. pombe RE007 Vpr strain; S. pombe RE007 Vpr strain, BacTiter-Glo ATP luminescence, 24 h; AID 651644; Potency, µM (doses to about 92.2 µM), for the others: at the highest dose activity change, negative = less growth, usual class: inhibitors; 360,000 tested, 0.21% active; active means well fitted falling curve with a large enough effect; inconclusive means small, poorly fitted or top-dose-only effect; inactive means no such curve, though single readings can be large or run the other way; further: nearly all actives have a fitted effect of over 50% in size
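Fission yeast RE007 carrying one integrated HIV-1 vpr copy, seeded at OD 0.01 in PMG+AL medium with 23 nL pinned compound. Grown 24 h at 30 degrees; viability read by BacTiter-Glo luminescence after 5 min.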
Tb PYK inh = inhibitors of Trypanosoma brucei pyruvate kinase. TbPYK enzyme, Kinase-Glo Plus ATP luminescence, 45 min. Potency, µM (highest dose often 76.8 µM), inactives show at the highest dose activity, negative = inhibition, usual class: inhibitors. 410,000 tested, 0.12% active; further: nearly all actives have a fitted effect of over 50% in size
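Screened from lowest to highest concentration, compounds were pinned into TbPYK/substrate mixtures, and ADP (130 uM final) was added. Plates sat at room temperature for 45 min prior to Kinase-Glo Plus detection by luminescence.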
Sm TGR block = blocks Schistosoma mansoni thioredoxin glutathione reductase | purified TGR, DTNB reduction, TNB absorbance 405 nm | Potency, µM (top dose mostly 114 µM), without a hit: at the highest dose activity change, negative = inhibition, actives largely listed as inhibitors | Q962Y6 | 360,000 tested, 3% active; further: nearly all actives have a fitted effect of over 60% in size
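First, TGR (20 nM dispensed) and NADPH were mixed with compound. Second, a 15 min room-temperature incubation followed. Third, further NADPH and then DTNB were added to start the reaction. Finally, TNB absorbance was monitored kinetically.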
* = called active by the depositor; u = inconclusive; x = not tested or not shown; ! = not confirmed by another sample; [ ] = dose if it differs, or a comment. Unless noted, the call rests on the fitted dose curve; in most records, active means well fitted curve in the direction sought with a large enough effect; inconclusive means small, poorly fitted or top-dose-only effect, or another doubt; inactive means no such curve, though single readings can be large; an effect the other way counts as inactive or inconclusive. On the % scale 0 is the no-effect control and ±100 the full control effect; potency means the concentration at half of the fitted maximal effect.

SMILES	LmPK inh	RE007 growth inh	Tb PYK inh	Sm TGR block
CCOC(=O)c1ccc(NC(=O)CC2NCCNC2=O)cc1 (stereo not drawn)	2%	7%	-2%	0%
CCC1CN(C(=O)N2CCC(C(=O)NCCc3cc(OC)ccc3OC)CC2)c2ccccc2O1 (stereo not drawn)	x	x	0%	-1%
CCNc1nc(N)nc(Oc2ccc(OCC(=O)OC)nn2)n1	x	x	3%	12%
Cn1c(=O)c(C(=O)NNC(=O)c2ccccc2F)c(O)c2ccccc21	4%	-8%	3%	-8%
COc1cccc(CN(C(=O)/C=C/c2ccco2)C2CCS(=O)(=O)C2)c1 (stereo not drawn)	-2%	4%	-11%	7.9µM*
Cc1ccc(SCC(=O)NCCc2ccccc2)cc1	2%	0%	0%	9%
O=C(Nc1nc2n(n1)C(c1ccccc1)C=C(c1ccccc1)N2)c1ccccc1 (stereo not drawn)	x	x	-6%	6.3µM*
O=C(OC1CCOC1=O)c1ccc(CO)cc1 (stereo not drawn)	1%	3%	-3%	8%
O=C(O)c1ccc2c(c1)C(=O)N([C@H](Cc1c[nH]c3ccccc13)C(=O)O)C2=O	x	x	x	-4%
COc1ccc(C(=O)O/N=C(/C)c2cccs2)cc1	3.5µM*	40µM*	25µM*	1%
CN(c1ccccc1)S(=O)(=O)c1cccc(C(=O)NCCc2ccc(O)c(O)c2)c1	0%	5%	u	16µM*
CC(C)C(c1nnnn1Cc1ccco1)N1CCN(C2CCCC2)CC1 (stereo not drawn)	1%	14%	4%	4%
O=C(COC(=O)c1n[nH]c2ccccc12)NCCc1ccccc1	x	-1%	1%	x
COc1cc2c(cc1OC)CN(Cc1cc(OC)c(O)c(OC)c1)CC2	-1%	-8%	1%	8.9µM*
O=C(c1ccccc1F)N1c2nc(-c3ccco3)nn2C2(CCCCC2)[C@@H]2CCCC[C@@H]21	x	x	-19%	10µM*
N#CC1(NC(=O)Cn2ncc(Cl)c(Cl)c2=O)CCCCC1	x	27%	3%	18µM*
CCCCCCCCSC1=CC(=O)C(OC)=C(OC)C1=O	x	-8%	14µM*	x
CCOc1ccc(CCNC(=O)c2ccc(CS(=O)Cc3ccc(Cl)cc3)o2)cc1 (stereo not drawn)	2%	-9%	10%	28µM*!
CC1COCC(C)N1C1=C(Cl)C(=O)c2ccccc2C1=O (stereo not drawn)	x	40µM*	22µM*	x
COc1ccc(NC(=S)NC(=O)/C=C/c2ccco2)c(OC)c1	7%	-4%	-2%	u
CCOc1ccc(C(=O)C(CCC(CN(C)C)C(=O)c2ccc(OCC)cc2)CN(C)C)cc1 (stereo not drawn)	4%	29%	0%	16µM*
O=S(=O)(Nn1c(O)c(C=C2N=c3ccccc3=N2)sc1=S)c1ccccc1	5%	2%	0%	11µM*
COc1ccc(N2C(=O)CC(N3CCC(O)(c4ccc(Cl)cc4)CC3)C2=O)cc1 (stereo not drawn)	3%	u	-5%	50µM*
COc1ccc(CNC(=O)c2cc3cccc4c3n2CC(C)S4)cc1OC (stereo not drawn)	x	x	5%[15.4 µM]	-1%
C=CCOC(=O)C1=C(C)NC(=O)NC1c1ccc(N(C)C)cc1 (stereo not drawn)	7%	-11%	-3%	45µM*
SMILES	LmPK inh	RE007 growth inh	Tb PYK inh	Sm TGR block
CC(C)(C)NS(=O)(=O)c1ccc(CCC(=O)NCc2ccco2)cc1	4%	17%	-6%	35µM*
O=C1N(Cc2ccccc2)c2ccccc2OC1(F)F	x	14%	-3%	x
Cc1cccc(NC(=O)CNC(=O)COc2cccnc2[N+](=O)[O-])c1C	x	-2%	0%	-10%
Cc1ccc(C(=O)N/C(=C/c2ccco2)C(=O)Nc2cccc(C(=O)O)c2)cc1	-6%	-11%	u	45µM*
CC(=O)NCCCS(=O)(=O)O	x	x	1%	x
Cc1cc(CN2CCCC(N3CCc4ccccc4C3)C2)cc(C)c1O (stereo not drawn)	2%	10%	1%	45µM*
NC(=O)C1(N2CCCCC2)CCN(C(=O)Nc2ccc(Cl)c(Cl)c2)CC1	x	x	-2%	2%
CCOC(=O)c1ccc(NC(=O)c2nc(SCc3ccccc3F)ncc2Cl)cc1	x	x	-1%	-2%
N#Cc1ccc(C(=O)CN2CCN(c3ccccc3)CC2)cc1	-5%	-18%	-10%	7.1µM*
Cc1cc(C)c2[nH]c(=O)c(C(c3nnnn3C(C)(C)C)N(Cc3ccco3)CC3CCCO3)cc2c1 (stereo not drawn)	3%	-2%	-5%	45µM*
COC(=O)CCC(=O)OC1(C)C(=O)C2=CN(Cc3ccc(OC)cc3)C(c3ccc(OC)cc3)=CC2=C(Br)C1=O (stereo not drawn)	-8%[11.5 µM]	-1%	-4%	x
O=[N+]([O-])c1cc(-c2nc(-c3ccccc3)no2)ccc1NCCc1ccccc1	x	x	1%	1%
CCCC(=O)Nc1ccc(-c2csc(N/N=C\c3ccncc3)n2)cc1	2%	3%	u	18µM*
O=S(=O)(c1ccc(Cl)cc1)c1cc(O)ccc1O	-18%	-1%	-11%	11µM*
N#CC1=C(N)OC2=C(C(=O)CCC2)C1CCc1ccccc1 (stereo not drawn)	0%	6%	-6%	-21%
O=C1C(c2[nH]c3ccc(S(=O)(=O)O)cc3c2O)=Nc2ccc(S(=O)(=O)O)cc21	x	x	0%	x
CN1CCN(c2ccc(CNC(=O)C3(C)Cc4c(-c5ccccc5)ccnc4O3)cc2)CC1 (stereo not drawn)	x	-18%	-10%	x
COC(=O)CN1CCN(C(c2ccccc2)c2ccccc2)CC1	-1%	-11%	-18%	45µM*
CCOc1ccc(NC(=O)CSc2nc(C)c(C(=O)Nc3ccccc3)c(-c3ccc(Cl)cc3)c2C#N)cc1	x	x	1%	-1%
Cc1cc(F)ccc1-c1cc(C(=O)NC2CCCCC2)[nH]n1	x	-12%	7%	x
CCc1ccc(NC(=O)CC2C(=O)N(c3cccc(C)c3)C(=O)N2Cc2cccs2)cc1 (stereo not drawn)	x	x	-5%	0%
Cc1ccc2[nH]c(=O)c(CN(Cc3ccco3)S(=O)(=O)c3c(C)ccc4nsnc34)cc2c1	-3%	-10%	-13%	28µM*
CCOC(=O)c1c(N)sc(C(=O)Nc2ccc3c(c2)OCO3)c1C	5µM*	u	-20%	3%
Cc1sc(-n2cccc2)c(C(C)NC(=O)Nc2ccccc2Cl)c1C (stereo not drawn)	x	x	0%	-1%
COc1ccc(-c2nc3c(c4c2C[C@H](c2ccccc2)OC4)CN(C(=O)Nc2cccc(C#N)c2)CC3)c(C)c1	-7%[11.5 µM]	x	x	x
OCC[n+]1c2ccccc2nc2ccc(N3CCOCC3)cc21	16µM*	-29%	-21%	u
CC(=NCCN1CCOCC1)c1c(O)n(-c2ccccc2C)c(=O)[nH]c1=O	1%	13%	-11%	-24%

Source: PubChem
